Several values for one entry are separate records, joined by “and”; a condition that tells them apart may be missing. Equal entries are not always repeated. Results filed as inconclusive are left out. More than one record can exist for a structure, and the calls need not agree. Activity calls are given as the source filed them. Rule for the calls, unless noted: active = hit-call score of the fitted dose curve at least 0.9, where 1 is the maximum; inactive = score below 0.9.
Columns and labels:
[1] = read-out: Interleukin-8 (IL8), CXCL8 (gene 3576); test: BSK_3C_IL8: BioMAP Diversity Plus: 3C Assay for Interleukin-8 (IL8) Biomarker Activity (AID 2283020); conditions: primary human endothelial cells (HUVEC); actives raise or lower the signal
Method in brief: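 Primary human umbilical vein endothelial cells (3C system) were exposed to test chemical for 24 h, then IL-8 was quantified by ELISA. Responses were fitted bidirectionally against DMSO vehicle as baseline.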

[2] = read-out: Monokine induced gamma interferon (MIG), CXCL9 (gene 4283); test: BSK_3C_MIG: BioMAP Diversity Plus: 3C Assay for Monokine induced gamma interferon (MIG) Biomarker Activity (AID 2283021); conditions: primary human endothelial cells (HUVEC); actives raise or lower the signal;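 for AC50: MIG protein level measured by immunoassay in the treated endothelial cultures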
Method in brief: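 Primary human umbilical vein endothelial cells in the 3C system were exposed to chemical for 24 h, after which MIG was quantified by ELISA. Activity was fitted bidirectionally against DMSO as negative control and baseline.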

[3] = target: human Vitamin D Receptor (VDR), VDR (gene 7421) (UniProt P11473); test: ATG_VDR_TRANS: Attagene TRANS-FACTORIAL HepG2 Assay for human Vitamin D Receptor (VDR) (AID 2283022; active = hit-call score of the fitted dose curve at least 0.9, where 1 is the maximum)
human Vitamin D Receptor (VDR), VDR (gene 7421), sequence (P11473 whole entry, looked up, the tested form may be a part): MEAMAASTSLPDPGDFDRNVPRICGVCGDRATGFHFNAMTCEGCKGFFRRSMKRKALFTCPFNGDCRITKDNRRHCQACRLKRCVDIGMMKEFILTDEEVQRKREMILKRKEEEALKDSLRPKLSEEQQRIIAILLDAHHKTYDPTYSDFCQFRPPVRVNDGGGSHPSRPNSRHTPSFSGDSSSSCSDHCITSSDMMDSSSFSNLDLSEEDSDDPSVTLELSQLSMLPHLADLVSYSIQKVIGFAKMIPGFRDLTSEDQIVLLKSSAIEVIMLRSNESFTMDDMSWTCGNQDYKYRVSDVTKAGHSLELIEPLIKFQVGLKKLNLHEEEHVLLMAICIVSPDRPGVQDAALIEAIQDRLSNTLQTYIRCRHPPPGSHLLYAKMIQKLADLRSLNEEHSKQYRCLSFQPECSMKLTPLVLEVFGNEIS
Method in brief: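 RT-PCR/capillary electrophoresis read-out of reporter mRNA induction in transiently transfected HepG2; 24 h dosing; chimeric NR-Gal4 (TRANS format); gain-of-signal fit against DMSO baseline.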

[4] = BSK_3C_SRB: Viability Assessment in the BioMAP Diversity Plus: 3C Assay (AID 2283023); conditions: primary human endothelial cells (HUVEC);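 note: cells read 24 h after compound dosing; fitted both ways against DMSO so a hit may be signal rise or drop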
Method in brief: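 HUVEC, 24 h post-dose; 10% TCA fix, 0.1% SRB stain, A560 nm. Bidirectional curve fit vs DMSO negative control.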

[5] = BSK_3C_Vis: BioMAP Diversity Plus: 3C Assay for Morphology Visualization (AID 2283025); conditions: primary human endothelial cells (HUVEC);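 note: fitted both ways so gain or loss versus DMSO counts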
Method in brief: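 Human umbilical vein endothelial cells in the 3C system were imaged by light microscopy 24 h after chemical dosing to record cell morphology. Activity was fitted bidirectionally against DMSO as negative control and baseline; the endpoint serves as a background control.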

[6] = read-out: Pselectin, SELP (gene 6403); test: BSK_4H_Pselectin: BioMAP Diversity Plus: 4H Assay for Pselectin Biomarker Activity (AID 2283026); conditions: primary human endothelial cells (HUVEC); actives raise or lower the signal
Method in brief: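 Primary human umbilical vein endothelial cells were exposed to test chemical for 24 h, then cell-surface P-selectin was quantified by ELISA. Activity was fitted bidirectionally against DMSO as negative control and baseline.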

[7] = BSK_BE3C_SRB: Viability Assessment in the BioMAP Diversity Plus: BE3C Assay (AID 2283028); conditions: primary human bronchial epithelial cells;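 for AC50: fitted both ways so AC50 may mark signal gain or loss versus DMSO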
Method in brief: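 Primary human bronchial epithelium; chemical dosing, 24 h; 10% TCA fix, 0.1% SRB stain, A560; bidirectional fit vs DMSO baseline.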

[8] = read-out: Thrombomodulin, THBD (gene 7056); test: BSK_3C_Thrombomodulin: BioMAP Diversity Plus: 3C Assay for Thrombomodulin Biomarker Activity (AID 2283029); conditions: primary human endothelial cells (HUVEC); actives raise or lower the signal
Method in brief: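 Primary human umbilical vein endothelial cells (3C system) were exposed to chemical for 24 h, then thrombomodulin levels were measured by ELISA. Activity was fitted bidirectionally against the DMSO negative control as baseline.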

[9] = read-out: Urokinase-type plasminogen activator receptor (uPAR), PLAUR (gene 5329); test: BSK_4H_uPAR: BioMAP Diversity Plus: 4H Assay for Urokinase-type plasminogen activator receptor (uPAR) Biomarker Activity (AID 2283030); conditions: primary human endothelial cells (HUVEC); actives raise or lower the signal
Method in brief: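 HUVEC, 24 h post-dose; uPAR by ELISA; bidirectional fit vs DMSO baseline.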

[10] = read-out: Vascular endothelial growth factor receptor 2 (Homo sapiens) (UniProt P35968); test: BSK_4H_VEGFRII: BioMAP Diversity Plus: 4H Assay for Vascular endothelial growth factor receptor 2 (VEGFR2) Biomarker Activity (AID 2283031); conditions: primary human endothelial cells (HUVEC); actives raise or lower the signal
Method in brief: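 HUVEC (human primary), 4H system; 24 h post-dose; VEGFRII by ELISA; bidirectional curve fit vs DMSO baseline; gain or loss of signal scored.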

[11] = read-out: Human Leukocyte Antigen - DR isotype (HLADR), HLA-DRA (gene 3122); test: BSK_BE3C_HLADR: BioMAP Diversity Plus: BE3C Assay for Human Leukocyte Antigen - DR isotype (HLADR) Biomarker Activity (AID 2283032); conditions: primary human bronchial epithelial cells; actives raise or lower the signal
Method in brief: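 Human primary bronchial epithelial cells in the BE3C system were exposed to chemicals for 24 h, after which HLA-DR levels were quantified by ELISA. Activity was fitted bidirectionally, gain or loss of signal, against DMSO as negative control and baseline.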

[12] = read-out: Vascular cell adhesion molecule 1 (VCAM1), VCAM1 (gene 7412); test: BSK_4H_VCAM1: BioMAP Diversity Plus: 4H Assay for Vascular cell adhesion molecule 1 (VCAM1) Biomarker Activity (AID 2283033); conditions: primary human endothelial cells (HUVEC); actives raise or lower the signal
Method in brief: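 Primary human umbilical vein endothelial cells were exposed to chemicals for 24 h, after which VCAM-1 was quantified by ELISA. Responses were fitted bidirectionally against DMSO as negative control and activity baseline.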

[13] = read-out: Interferon-gamma inducible Protein 10 (IP10), CXCL10 (gene 3627); test: BSK_BE3C_IP10: BioMAP Diversity Plus: BE3C Assay for Interferon-gamma inducible Protein 10 (IP10) Biomarker Activity (AID 2283034); conditions: primary human bronchial epithelial cells; actives raise or lower the signal
Method in brief: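 Human primary bronchial epithelial cells were exposed to chemicals for 24 hours, after which IP-10 levels were measured by ELISA. Data were fitted bidirectionally against DMSO, which served as the negative control and activity baseline.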

[14] = read-out: Monokine induced gamma interferon (MIG), CXCL9 (gene 4283); test: BSK_BE3C_MIG: BioMAP Diversity Plus: BE3C Assay for Monokine induced gamma interferon (MIG) Biomarker Activity (AID 2283035); conditions: primary human bronchial epithelial cells; actives raise or lower the signal
Method in brief: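 MIG level was determined by ELISA after 24 h chemical treatment of primary human bronchial epithelial cells. Values were fitted bidirectionally with DMSO as the negative control and activity baseline.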

[15] = read-out: Transforming growth factor beta 1 (TGFb1), TGFB1 (gene 7040); test: BSK_BE3C_TGFb1: BioMAP Diversity Plus: BE3C Assay for Transforming growth factor beta 1 (TGFb1) Biomarker Activity (AID 2283036); conditions: primary human bronchial epithelial cells; actives raise or lower the signal
Method in brief: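 Human primary bronchial epithelial cells (BE3C system) were dosed with chemical and TGF-b1 levels measured by ELISA at 24 h. Activity was fitted bidirectionally relative to DMSO negative control as baseline.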

[16] = read-out: Plasminogen activator inhibitor-1 (PAI1), SERPINE1 (gene 5054); test: BSK_BE3C_PAI1: BioMAP Diversity Plus: BE3C Assay for Plasminogen activator inhibitor-1 (PAI1) Biomarker Activity (AID 2283037); conditions: primary human bronchial epithelial cells; actives raise or lower the signal
Method in brief: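 Human primary bronchial epithelial cells were exposed to chemical for 24 h, then PAI-1 was quantified by ELISA. Activity was fitted bidirectionally relative to the DMSO negative control baseline.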

[17] = read-out: urokinase plasminogen activator (uPA), PLAU (gene 5328); test: BSK_BE3C_uPA: BioMAP Diversity Plus: BE3C Assay for urokinase plasminogen activator (uPA) Biomarker Activity (AID 2283038); conditions: primary human bronchial epithelial cells; actives raise or lower the signal
Method in brief: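 ELISA read-out of uPA in human lung primary bronchial epithelial cultures, 24 h post-dosing. Gain or loss of signal fitted bidirectionally relative to DMSO baseline; cytotoxicity checked in parallel cultures via SRB total protein stain.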

[18] = read-out: Urokinase-type plasminogen activator receptor (uPAR), PLAUR (gene 5329); test: BSK_BE3C_uPAR: BioMAP Diversity Plus: BE3C Assay for Urokinase-type plasminogen activator receptor (uPAR) Biomarker Activity (AID 2283039); conditions: primary human bronchial epithelial cells; actives raise or lower the signal
Method in brief: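 Primary human bronchial epithelial cells were dosed with chemical and harvested 24 h later; uPAR was quantified by ELISA. Activity was fitted bidirectionally against DMSO as negative control and baseline.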

[19] = read-out: Matrix Metallopeptidase 1 (MMP1), MMP1 (gene 4312); test: BSK_BE3C_MMP1: BioMAP Diversity Plus: BE3C Assay for Matrix Metallopeptidase 1 (MMP1) Biomarker Activity (AID 2283024); conditions: primary human bronchial epithelial cells; actives raise or lower the signal
Method in brief: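 Primary human bronchial epithelial cells were dosed with test chemicals, and MMP1 levels were measured by ELISA 24 h later. Data were fitted bidirectionally against DMSO as the negative control and activity baseline.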

[20] = BSK_4H_SRB: Viability Assessment in the BioMAP Diversity Plus: 4H Assay (AID 2283027); conditions: primary human endothelial cells (HUVEC);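 note: cells exposed to compound for 24 h before staining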
Method in brief: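 Absorbance at 560 nm of SRB-stained total protein served as the viability read-out in confluent primary human umbilical vein endothelium 24 h after chemical treatment. Curves were fitted bidirectionally against DMSO as negative control.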

Measured: AC50

CC/C=C\C/C=C\C/C=C\CCCCCCCC(=O)OC
active: [1] 37.2 µM | [2] 37.2 µM | [4] 29.8 µM | [5] 37.5 µM | [6] 19.9 µM | [7] 28.5 µM | [8] 5.05 µM | [9] 30.9 µM | [11] 13.4 µM | [12] 29 µM | [13] 11.8 µM | [14] 29.6 µM | [15] 9.17 µM | [16] 25.5 µM | [17] 29.8 µM | [18] 28.8 µM
inactive: [3] | [10]

COC(OC)(C(=O)c1ccccc1)c1ccccc1
active: [1] 0.016 µM
not listed: [19] | [20]
inactive: all other assays above

C[N+](C)(C)CCCNS(=O)(=O)C(F)(F)C(F)(F)C(F)(F)C(F)(F)C(F)(F)C(F)(F)C(F)(F)C(F)(F)F
active: [1] 44.3 µM | [4] 30.7 µM and 20.8 µM | [6] 30 µM and 16.8 µM | [11] 54.8 µM | [13] 30 µM and 43.7 µM | [17] 1.1 µM
inactive: [1] | [2] | [3] | [7] | [8] | [9] | [10] | [11] | [12] | [14] | [16] | [17] | [18]

CC(C)[N+](C)(CCOC(=O)C1c2ccccc2Oc2ccccc21)C(C)C
not listed: [19] | [20]
inactive: all other assays above

CCCCCCOC(=O)CCCCC(=O)OCCCCCC
not listed: [20]
inactive: all other assays above

CC1(C)CC(O)CC(C)(C)N1[O]
not listed: [19] | [20]
inactive: all other assays above

C=CC(=O)OCCCCCCCC(C)C
active: [8] 6.25 µM | [12] 15.7 µM
not listed: [19] | [20]
inactive: all other assays above

O=C(Oc1ccccc1)c1ccccc1C(=O)Oc1ccccc1
active: [4] 20 µM
not listed: [3] | [19] | [20]
inactive: all other assays above

[Cl][Sc]([Cl])[Cl]
inactive: [3]

COc1ccc(C(=O)c2ccccc2)c(O)c1
active: [4] 4.55 µM | [12] 29.1 µM
not listed: [3] | [19] | [20]
inactive: all other assays above

CC1=CC=C(C(C)C)CC1
not listed: [3] | [19]
inactive: all other assays above

CCCC(C)C(=O)OCC (configuration not stated)
not listed: [3] | [5] | [15] | [19] | [20]
inactive: all other assays above

CCCCc1ccc(Cl)cc1
inactive: [3]

CCCCCCCCCCCCc1ccc(O)cc1
inactive: [3]

Oc1c(Cl)cc(Cl)c(Cl)c1Cl
inactive: [2] | [7] | [8] | [10] | [14] | [15]
active: [1] 20 µM | [4] 20 µM | [5] 16.6 µM | [6] 31.5 µM | [9] 20 µM | [11] 6.25 µM | [12] 20 µM | [13] 20 µM | [16] 7.51 µM | [17] 6.07 µM | [18] 20 µM

CC=C(C)C=CC=C(C)C
active: [8] 3.97 µM | [11] 15.9 µM | [17] 0.0546 µM
not listed: [3] | [19]
inactive: all other assays above

CC(c1cc(C(C)(C)C)cc(C(C)(C)C)c1O)c1cc(C(C)(C)C)cc(C(C)(C)C)c1O
active: [6] 0.965 µM
not listed: [3]
inactive: all other assays above

Source: PubChem BioAssay (EPA / NIEHS)
